Bioassay records from PubChem.
Cruzain noTriton: inhibitors of Trypanosoma cruzi cruzain without detergent | P25779 | purified cruzain, Z-FR-AMC fluorescence, no detergent | 200,000 compounds, 2.3% hits | AID 1476 | Potency, µM, without a hit: max response, negative = inhibition, usual class: inhibitors;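 further: plate controls were enzyme without inhibitor for no effect and buffer without enzyme for full effect; nearly all actives have a fitted effect of over 40% in size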
Target sequence (P25779 123-467 limits assumed): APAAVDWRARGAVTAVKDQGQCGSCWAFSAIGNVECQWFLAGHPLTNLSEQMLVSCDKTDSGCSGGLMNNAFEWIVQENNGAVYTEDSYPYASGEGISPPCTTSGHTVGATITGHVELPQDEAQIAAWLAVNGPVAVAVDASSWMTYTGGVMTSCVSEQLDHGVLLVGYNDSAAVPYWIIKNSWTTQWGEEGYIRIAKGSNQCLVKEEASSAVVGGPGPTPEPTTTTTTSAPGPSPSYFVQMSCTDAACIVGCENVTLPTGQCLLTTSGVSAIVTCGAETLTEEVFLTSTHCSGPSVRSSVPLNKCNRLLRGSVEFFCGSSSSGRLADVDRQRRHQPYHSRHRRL
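Purified cruzain at 1.5 nM, pre-incubated 15 min with compound at room temperature in 100 mM sodium acetate pH 5.5, 5 mM DTT, 0.00005% Triton X-100. Reaction started with 2 uM Z-FR-AMC; AMC fluorescence increase over 60 s gives rate.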
Cruzain Triton: inhibitors of Trypanosoma cruzi cruzain with detergent; Potency, µM, for the others: max response, negative = inhibition, usual class: inhibitors; 200,000 compounds, 0.43% hits; P25779; purified cruzain, Z-FR-AMC fluorescence, 0.01% Triton;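 further: plate controls were neutral wells for no effect and buffer without enzyme for full effect; nearly all actives have a fitted effect of over 40% in size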
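Cruzain (1.5 nM) preincubated 15 min at RT with compound in 100 mM sodium acetate pH 5.5, 5 mM DTT, 0.01% Triton X-100. Reaction started with 2 uM Z-FR-AMC; AMC fluorescence (ex 360/em 450 nm) change over 60 s gave rate.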
* marks the source's active call; other numbers are inactive results; ? = inconclusive. In the library only some 2.6% were active in any assay of this set; here they are far more common. The call rests on the fitted dose curve; in most records, active means well fitted curve in the direction sought with a large enough effect; inconclusive means small, poorly fitted or top-dose-only effect, or another doubt; inactive means no such curve, though single readings can be large; an effect the other way counts as inactive or inconclusive. Potency means the concentration at half of the fitted maximal effect.

SMILES	Cruzain noTriton	Cruzain Triton
Cn1cc(/C=C2\SC(=S)N(NC(=O)c3ccccc3Cl)C2=O)c2ccccc21	10µM*	-3%
CCC(C(=O)NC1CCCC1)n1c(SCc2cccc(C)c2)nc2ccncc21 (stereo not given)	1%	-15%
Cn1c(-c2ccc(S(=O)(=O)N3CCCC3)cc2)csc1=Nc1ccc(Cl)c(Cl)c1	-1%	-3%
CCC1=C(c2ccc(C)cc2)S(=O)(=O)N=C1N1CCC(C(=O)NCc2ccc(N(C)C)cc2)CC1	10%	-3%
C/C(=N\Nc1ccc(S(=O)(=O)Nc2ccc(Cl)cc2)cc1[N+](=O)[O-])c1ccc(N2CCOCC2)cc1	10µM*	-6%
Fc1ccc(C2CC(c3ccco3)=NN2c2ccccc2)cc1 (stereo not given)	?	-3%
Cc1ccc(C(C)C)c(OCCSc2nc(-c3cccs3)nc3cc(=O)[nH]n23)c1	7.9µM*	1%
CN1c2ccccc2C(C)(C)C12C=Nc1c(cc(N3CCOCC3)c3ccccc13)O2 (stereo not given)	25µM*	1%
CC(NC(=O)C1CCN(S(=O)(=O)c2cc([N+](=O)[O-])ccc2Cl)CC1)c1ccccc1 (stereo not given)	-8%	-4%
Cc1noc(Cn2c(=O)c3cc4c(cc3n(CC(=O)Nc3ccc(C(C)C)cc3)c2=O)OCO4)n1	5%	-9%
CS(=O)(=O)N1CCc2cc(-c3csc(NC(=O)C(c4ccccc4)c4ccccc4)n3)ccc21	7.9µM*	2%
O=C(O)c1c[nH]c2cc(OCc3ccccc3)ccc2c1=O	5%	4%
N#CC(C#N)=CNCCN1CCN(C=C(C#N)C#N)CC1	9%	4%
COc1ccc(Oc2ncc3ncc(=O)n(C[C@H]4CCCO4)c3n2)cc1	8%	0%
COc1ccc(NC(=O)c2ccco2)cc1NC(=O)C(C)(C)Oc1ccc(Cl)cc1	?	-8%
Cc1cc(=O)n2nc(N3CCC(C(=O)Nc4ccc(C)c(Cl)c4)CC3)sc2n1	-3%	-3%
COc1ccc(-c2cc(=O)n(-c3ccc([N+](=O)[O-])cc3)[nH]2)cc1	?	-5%
N#Cc1c(/N=C/c2ccco2)oc(-c2ccccc2)c1-c1ccccc1	-6%	-15%
CCc1ccc(S(=O)(=O)N(C(C)=O)c2ccc3oc4c(c3c2)CCCC4)cc1	-8%	-5%
O=C(c1ccc(CS(=O)c2ccccc2Cl)o1)N1CCN(c2ccccc2F)CC1 (stereo not given)	-3%	-4%
O=C(CN1C(=O)NC2(CCCC2)C1=O)Nc1ccccc1F	0%	-1%
COc1cc(-c2noc(-c3ccc(N(C)C)c([N+](=O)[O-])c3)n2)cc(OC)c1OC	25µM*	-7%
COc1ccccc1CNC(=O)C1CCN(S(=O)(=O)c2ccc3c(ccn3C)c2)CC1	-25%	-3%
CCOc1cc(NC(=S)Nc2ccccc2)c(OCC)cc1NC(=O)c1ccc(OC)cc1	16µM*	-3%
O=C(Nc1ccccc1N1CCN(C(=O)c2ccc(Cl)cc2)CC1)c1cc(Br)ccc1Cl	7.9µM*	4%
SMILES	Cruzain noTriton	Cruzain Triton
NC(=O)c1c(NC(=O)CSc2nc3c(c(C(F)(F)F)n2)CCc2ccccc2-3)sc2c1CCCC2	?	0%
C=CCN1C(=O)/C(=C2/C(=O)N(CC(=O)O)c3ccccc32)S/C1=N/c1nccs1	?	-6%
COc1ccc(Cl)cc1Nc1nc(-c2sc(NC(=O)c3ccccc3)nc2C)cs1	6.3µM*	2%
CCCCCc1c2c(cc(O)c1C(=O)O)OC(=O)c1cc(C(=O)CCCC)c(OC)cc1O2	?	18µM*
COC(=O)c1c(NC(=O)CCCOc2ccccc2C)sc2c1CCC2	-10%	-6%
Cn1ccnc1C[C@@](C)(O)c1ccccc1	1%	6%
CCn1c(=O)c(C(=O)Nc2ccccc2S(N)(=O)=O)c(O)c2ccccc21	?	-4%
CCOc1ccc(Br)cc1S(=O)(=O)Nc1ccc(C(=O)Nc2ccc(C)cc2)cc1	32µM*	-4%
C=CCNC(=O)/C(C#N)=C\c1cc(Cl)c(O)c(OCC)c1	-4%	-1%
COC(=O)c1sccc1S(=O)(=O)N(CC(=O)NCc1ccccc1)c1ccc(C)cc1	-6%	-5%
NCCCc1c(-c2ccccc2)nc(N)[nH]c1=O	9%	-1%
COc1ccc(Cc2nnc(NC(=O)c3ccc(Cl)c([N+](=O)[O-])c3)s2)cc1	16µM*	7%
Cc1ccc(-n2nnnc2CNC(=O)c2cc(C(F)(F)F)cc(C(F)(F)F)c2)cc1C	?	-13%
Cc1cc(C)c(NC(=O)c2cc(C)nc3c2c(C)nn3-c2cccc(F)c2)c(C)c1	5%	0%
Cc1cc(/C=N/NC(=O)Cn2c3ccccc3c(=O)c3ccccc32)c(C)n1-c1ccccc1	16µM*	-4%
Cc1cc(C)c2c(-c3ccc(-c4ccc(C(F)(F)F)cc4)cc3)cc(=O)oc2c1	25µM*	5%
CC(C)Oc1ccc(C(=O)NCC(c2ccc(N(C)C)cc2)N2CCc3ccccc32)cc1 (stereo not given)	?	-4%
O=C1SCC(c2ccc(Cl)cc2Cl)=NN1Cc1nnc(-c2ccccc2)o1	16µM*	-2%
Cc1ccc(C)c2sc(NC(=O)c3nc4ccccc4s3)nc12	10µM*	-1%
C=C(C)CN(CC#N)CC(=C)C	6%	3%
CCc1ccc(OCC(=O)N(Cc2ccc(C)o2)C2CCS(=O)(=O)C2)cc1 (stereo not given)	-4%	-3%
FC(F)(F)c1cc(CN2CC3(CCNCC3)C2)cc(C(F)(F)F)c1	-14%	3%
COc1ccc(S(=O)(=O)N(Cc2nc(-c3ccc(Cl)cc3)no2)C2CCCCC2)cc1	-18%	-5%
COc1ccc(-c2csc(NC(=O)c3ccccc3NS(=O)(=O)c3ccc(C)cc3)n2)cc1	?	-14%
CCn1c2ccccc2c2cc(/C=N/NC(=O)c3ccc(O)cc3)ccc21	25µM*	?
SMILES	Cruzain noTriton	Cruzain Triton
CCCCC(=O)OCC(=O)Nc1ccc(OC(F)F)cc1	-12%	1%
CC1=C(C(=O)Nc2ccccc2C)C(c2sccc2C)n2ncnc2N1 (stereo not given)	13%	-1%
Cc1ccc2c(=O)cc(C(=O)Nc3sc4c(c3C(N)=O)CCCC4)oc2c1	-3%	-3%
O=C(NCCC1=CCCCC1)C1COc2ccccc2O1 (stereo not given)	-7%	-5%
CN1CCN(c2ncc3nc(-c4ccccc4)c(=O)n(C4CC4)c3n2)CC1	25µM*	32µM*
Cc1ccc(CSc2nc(-c3cccs3)ccc2C#N)cc1	25µM*	-3%
COc1ccc(-c2nc3c(C#N)c[nH]n3c2NC2CCCCC2)cc1	-10%	-3%
COC(=O)N1CCC2(CC1)CN(C(=O)Nc1cccc(C#N)c1)C2	4%	2%
COCCNc1nc(-c2ccccc2Cl)nc2ccccc12	7%	-2%
COc1ccc(-c2csc(N(CC3CCCO3)C(=O)c3ccc(C)cc3)n2)cc1 (stereo not given)	20µM*	-4%
O=C(CSc1nnc(-c2cccc(S(=O)(=O)N3CCCCC3)c2)o1)c1ccc[nH]1	16µM*	0%
Cc1nc(NC(=O)/C=C/c2ccccc2)sc1C(=O)Nc1ccccc1	-19%	3%
COc1ccc(OC)c(-c2cn(S(=O)(=O)c3ccccc3)nc2N)c1	-1%	-14%
CCOc1ccc(Sc2cc(C(=O)NCc3ccccc3Cl)c3ccccc3n2)cc1	1%	1%
Cc1ccc(-n2nc(C)c3c(C)cc(=O)n(CC(=O)Nc4cc(Cl)ccc4C)c32)cc1	-16%	0%
c1ccc2sc(N3CCN(Cc4ccc5c(c4)OCO5)CC3)nc2c1	3%	0%
